Source: PubChem BioAssay (The Scripps Research Institute Molecular Screening Center)
Sampled rows, rich in hits. Any-hit rate of the full collection: about 3.5%.
MITF inh – human MITF inhibition, primary screen | O75030 | AlphaScreen MITF homodimerization, bead proximity signal | inhibition, % at 2.6 µM | 0.91% of 650,000 active | AID 1259374; in the data active = inhibition above about 50%;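 also: 0% = vehicle wells with protein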
Target sequence (O75030 whole entry, looked up): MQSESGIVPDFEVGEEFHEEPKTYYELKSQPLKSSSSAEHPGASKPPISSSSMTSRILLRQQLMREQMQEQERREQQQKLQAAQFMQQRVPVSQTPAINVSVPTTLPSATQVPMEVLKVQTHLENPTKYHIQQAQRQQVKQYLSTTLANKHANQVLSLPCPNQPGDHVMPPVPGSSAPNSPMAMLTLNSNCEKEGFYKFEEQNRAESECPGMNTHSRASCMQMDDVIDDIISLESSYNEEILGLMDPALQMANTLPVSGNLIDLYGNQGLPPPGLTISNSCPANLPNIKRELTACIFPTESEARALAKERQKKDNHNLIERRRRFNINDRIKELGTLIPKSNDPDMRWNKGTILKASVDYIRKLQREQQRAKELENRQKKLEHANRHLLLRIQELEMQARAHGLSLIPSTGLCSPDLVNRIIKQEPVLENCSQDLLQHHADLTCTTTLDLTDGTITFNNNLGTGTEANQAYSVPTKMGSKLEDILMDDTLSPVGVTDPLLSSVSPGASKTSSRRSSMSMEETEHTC
FBW7 activator – human FBW7 E3 ligase activation, primary screen; normalized activity (activation), % at 26.1 µM; AlphaScreen FBW7–phospho-cyclin E peptide binding, activator screen; Q969H0; 0.13% of 650,000 active; in the data active = normalized activity above about 1.9%;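 also: purified mutant Fbw7 with reduced substrate affinity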
GPR151 activ – activators of human GPR151; Q8TDV0; PathHunter beta-arrestin GPR151 cells, luminescence; activation, % at 11.2 µM; 1% of 650,000 active; AID 1508602; in the data active = activation above about 4.9%;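 also: 0% = median of compound wells and 100% = cells with positive control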
TEAD-YAP inh – TEAD-YAP interaction inhibition | inhibition, % at 9.12 µM | HEK-TIYL cells, TEAD-Gal4/YAP UAS-luciferase luminescence | 1.4% of 640,000 active; in the data active = inhibition above about 32%;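 also: 0% = median of test compound wells and 100% = reference inhibitor wells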
GPR151 conf act – human GPR151 activation, confirmation screen; shares compounds with GPR151 activ; 6,700 tested, under 10 active; activation, % at 11.2 µM; GPR151 PathHunter beta-arrestin cells, luminescence, 90 min; % of EA-reagent control over plate median;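 active = mean percent activation across replicates above the confirmation screen cutoff of 4.91%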
GPR119 counter – GPR119 activation, counter-screen for GPR151 activators; shares compounds with GPR151 activ; activation, % at 11.2 µM; 0.3% of 6,700 active; GPR119 PathHunter beta-arrestin cells, luminescence, 90 min; 0 = compound-well median, 100 = enzyme-acceptor control; AID 1508611;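 active = mean percent activation in the counterscreen above 29.09%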;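 also: counterscreen on off-target GPR119 to flag nonselective hits from the GPR151 activator screen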
* marks the source's active call; other numbers are inactive results; nt = no result shown.

SMILES	MITF inh	FBW7 activator	GPR151 activ	TEAD-YAP inh	GPR151 conf act	GPR119 counter
CN(CC(=O)N(Cc1ccccc1)Cc1ccccc1)S(=O)(=O)c1ccc(F)cc1	-11	0	0	3	nt	nt
O=C(NCCCSc1ccc(Br)cc1)Nc1ncccn1	8	0	5.2*	10	1	7
CCOc1cc(C(Nc2ccccn2)c2ccc3cccnc3c2O)ccc1O (stereo unspecified)	50	-1	0	-7	nt	nt
CCOc1ccccc1NC(=O)c1ccc(F)c(S(=O)(=O)N2CCN(c3ccccn3)CC2)c1	4	0	6.0*	10	-1	-2
Cn1c(=O)c2c(nc(SCc3ccc(F)cc3)n2Cc2ccccc2)n(C)c1=O	16	0	0	3	nt	nt
O=C1OC2(CCCC2)OC(=O)C1=Cc1ccc(-c2ccc([N+](=O)[O-])cc2)o1	17	0	-1	-1	nt	nt
COCCn1c(SCC(=O)N2CCCC2=O)nnc1-c1ccncc1	9	0	5.3*	12	-1	1
COc1cc(CN2CCN(Cc3ccccc3F)CC2)cc(OC)c1O	1	0	-1	6	nt	nt
C/C(=N\NC(=O)c1cccc(Cl)c1)C1CC1	19	0	8.9*	-54	2	14
CCOC(=O)C1=C(C)N=c2s/c(=C/c3ccc(N(C)C)cc3)c(=O)n2C1c1ccco1 (stereo unspecified)	0	0	0	-7	nt	nt
NC(=O)Cn1ccn(-c2cccc(Cl)c2)c(=O)c1=O	2	0	8.1*	1	0	-8
COc1ccc(OC)c(-c2c3cc(O)c(=O)cc-3oc3cc(O)c(O)cc23)c1	107*	-1	5.0*	-1	-1	9
CC(=O)c1cc(F)c(N2CCN(C(=O)c3cc(F)c(F)cc3[N+](=O)[O-])CC2)cc1C	3	0	5.3*	4	0	4
O=C1CCCN1CCn1cnc2c(NCCO)nc(Nc3ccc(N4CCOCC4)cc3)nc21	11	0	5.6*	-4	0	0
CCC(C)CC(=O)Nc1nc2c(s1)C(=O)CC(C(=O)N(C)C(C)C)C2 (stereo unspecified)	-1	0	7.1*	-7	0	1
COc1ccccc1NC(=O)COC(=O)c1ccc2c(c1)C(=O)N(c1ccccc1C)C2=O	1	0	0	3	nt	nt
CCOC(=O)C1=C(O)/C(=C/c2ccc(C(=O)OC)cc2)SC1=NC(=O)c1ccccc1	4	0	6.7*	0	0	-2
Cc1ccc(S(=O)(=O)N2CCCc3ccccc32)cc1C	2	0	0	2	nt	nt
CCOCCCNc1c(-c2ccccc2)nc2ccc(Br)cn12	-3	0	1	-39	nt	nt
COc1ccc(C=O)cc1OC(=O)c1cccc2ccccc12	11	0	10*	-1	-1	-15
Cc1nc2c3ccccc3nc(SCC(=O)Nc3ccc(Br)cc3)n2n1	5	0	0	4	nt	nt
CCNc1cc(N(CC)CCO)c2noc3c2c1C(=O)c1ccccc1-3	47	-1	-2	7	nt	nt
O=C(CSCc1ccc([N+](=O)[O-])cc1)N1CCN(c2cccc(Cl)c2)CC1	7	0	13*	-1	0	-10
COc1cccc(CNC(=O)CCS(=O)(=O)c2ccc3c(c2)SCC(=O)N3)c1	12	0	11*	2	0	-8
CC1=CC(=O)C=C(C)C1=NOC(=O)c1ccc([N+](=O)[O-])cc1	8	1	-2	5	nt	nt
